Assay outcomes as filed in PubChem.
In the library only some 22% were active in any assay of this set; here they are far more common.
CYP2C19 inh: blocks human cytochrome P450 2C19. inhibition, % at 5 µM. hit rate 21% among 96,000. CYP2C19 Supersomes, luciferin-H EGE luminescence, 30 min. AID 778;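 active = CYP2C19 inhibition above a set limit at 5 µM in the primary screen, cut at about 50% in these data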
Measles CPE: protection of cells from measles virus; Measles virus-infected cells, CPE protection, absorbance; protection (pct of control), % at 4 µM; hit rate 1.5% among 140,000; in the data active = protection mostly above about 24%, no sharp cut-off; inactive = mostly below about 26%
CYP2C9 activ: CYP2C9 (human) activation; P11712; recombinant CYP2C9, luciferin-H conversion, luminescence; stronger effect = higher value; factor 1 = untreated enzyme, 0 = blocked; activation factor at 5 µM; hit rate 1.4% among 96,000;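 active = activation factor of 2 or more for CYP2C9 at a 5 µM dose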
Target sequence (P11712 whole entry, looked up): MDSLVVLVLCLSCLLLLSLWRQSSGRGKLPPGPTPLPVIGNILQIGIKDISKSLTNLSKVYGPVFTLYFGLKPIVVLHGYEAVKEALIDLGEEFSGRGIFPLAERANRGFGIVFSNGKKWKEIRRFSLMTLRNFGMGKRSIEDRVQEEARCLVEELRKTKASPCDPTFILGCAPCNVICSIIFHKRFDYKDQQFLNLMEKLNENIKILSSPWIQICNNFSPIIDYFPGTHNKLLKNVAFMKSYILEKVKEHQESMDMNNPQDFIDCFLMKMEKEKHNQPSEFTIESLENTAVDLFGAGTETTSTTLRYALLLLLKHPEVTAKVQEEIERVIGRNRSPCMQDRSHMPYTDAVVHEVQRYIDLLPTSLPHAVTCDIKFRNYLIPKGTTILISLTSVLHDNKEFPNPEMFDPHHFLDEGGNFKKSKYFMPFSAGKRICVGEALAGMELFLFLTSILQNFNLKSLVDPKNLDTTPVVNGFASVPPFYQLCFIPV
CYP2C9 inhib: human CYP2C9 inhibition | CYP2C9 Supersomes, luciferin-H conversion, luminescence | AID 777 | inhibition, % at 5 µM | hit rate 20% among 96,000 | P11712;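 active = blocking of liver enzyme CYP2C9 beyond about 50% at 5 µM, limit read from the data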
CYP2C19 act: cytochrome P450 2C19 (human) activation; recombinant CYP2C19, luciferin-H EGE luminescence; stronger effect = higher value; 0 = fully inhibited enzyme, 1 = untreated enzyme; activation factor at 5 µM; P33261; 96,000 tested, under 10 active; AID 1025;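 active = activation factor of at least 2 at 5 µM in the primary screen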
Hits are given with their value; n = inactive; x = not tested or not shown.

SMILES	CYP2C19 inh	Measles CPE	CYP2C9 activ	CYP2C9 inhib	CYP2C19 act
c1ccc2c(c1)oc1c(NCCCn3ccnc3)ncnc12	80	n	n	92	n
c1ccc(Cn2ccc(-c3cnc(-c4ccccc4)s3)n2)cc1	94	n	n	74	n
Cc1cc(C)c(COCc2cc(/C=N/O)c(C)cc2C)cc1/C=N/O	n	n	n	n	n
Cc1ccc(NS(=O)(=O)c2cc(C(=O)Nc3cccc([N+](=O)[O-])c3)ccc2C)cc1	x	n	x	x	x
COC(=O)c1ccccc1NC(=O)c1noc2c1CC(C(C)(C)C)CC2 (configuration not stated)	n	n	n	n	n
CCOC(=O)/C(C#N)=C1/SC(CCO)C(=O)N1c1ccccc1 (configuration not stated)	x	n	x	x	x
CCOC(=O)c1cnc2ccccc2c1NCCc1ccc(OC)c(OC)c1	75	n	n	83	n
CCOC(=O)C1C(=O)N(C(=O)c2cncc(Br)c2)CC1c1ccccc1 (configuration not stated)	84	n	n	n	n
COCCn1c(SCC(N)=O)nnc1-c1c[nH]c2ccccc12	n	n	n	n	n
COC(=O)CSC1=C(C#N)C(c2ccc(Cl)cc2)C(C(=O)OC)C(=O)N1 (configuration not stated)	61	n	n	n	n
CCOC(=O)C(NC(=O)c1cccc(Cl)c1)(Nc1nnc(C)s1)C(F)(F)F (configuration not stated)	x	n	x	x	x
Cn1c(SCC#N)nnc1-c1ccc2c(c1)OCO2	x	n	x	x	x
CC1CN(C2CCN(C(=O)c3ccccc3)CC2)CC(C)O1 (configuration not stated)	n	n	n	n	n
CCOC(=O)c1c(NC(=O)c2cccs2)sc(C(=O)N(C)C)c1C	57.6	n	n	77.0	n
O=C(CCS(=O)(=O)c1cccs1)NC1CCCCCC1	n	n	n	n	n
CCCn1nc(C(=O)OCn2nnc3ccccc3c2=O)c2ccccc2c1=O	x	n	x	x	x
Cn1c(N)c(C(=O)COC(=O)c2ccco2)c(=O)n(C)c1=O	n	n	n	n	n
Cc1ccc(C(=O)Oc2cccc(NC(=O)c3cccs3)c2)cc1S(=O)(=O)N1CCOCC1	n	n	n	58.2	n
CCc1c(C)nc2ncnn2c1NCCc1ccc(OC)cc1	63	n	n	85	n
COC(=O)c1sc(S(=O)(=O)N2CCCCC2C(=O)O)c(C(=O)OC)c1C (configuration not stated)	n	n	n	n	n
Cn1c(=O)cc(SCC(=O)NCC2CCCO2)c2ccccc21 (configuration not stated)	n	n	2.1	n	n
CSc1nsc(SCC(=O)Nc2ccc(C(C)=O)cc2)n1	n	n	n	57	n
COc1cc2c(cc1OC)C(C(=O)Nc1ccc3c(c1)OCCO3)C(c1cccnc1)N(C)C2=O (configuration not stated)	n	n	n	54.1	n
CCN(CC)S(=O)(=O)c1cccc(C(=O)NC2CCCCC2)c1	n	n	n	57.6	n
Cc1ccc(C)c(N2CCN(C(=O)Cn3c(=O)[nH]c4ccsc4c3=O)CC2)c1	n	n	n	53	n
SMILES	CYP2C19 inh	Measles CPE	CYP2C9 activ	CYP2C9 inhib	CYP2C19 act
CN(Cc1ccccc1)c1nc(N)c([N+](=O)[O-])c(Nc2cccc(F)c2)n1	n	n	n	78.6	n
COC(=O)c1ccc(CSc2nnc(CNC(=O)COc3ccc(Cl)cc3)o2)o1	n	n	n	67.6	n
COc1cc(OC)c(C2N(c3ccc(Cl)cc3)C(=O)C3CCCN32)cc1OC (configuration not stated)	n	n	n	n	n
CCOC(=O)C1C(=O)OC(C)(C)C1C(C)C(=O)c1ccccc1 (configuration not stated)	72.7	n	n	n	n
COc1ccc(C(=O)/C=C/c2cccs2)c(OC(=O)c2cccc([N+](=O)[O-])c2)c1	n	n	n	50	n
CC(=O)c1c(C(C)=O)c(C)n(Cc2ccccc2)c1C	n	n	n	n	n
CCc1ccccc1NC1c2ccccc2C(=O)N1Cc1ccco1 (configuration not stated)	n	n	n	n	n
O=C(Cc1cccs1)Nc1nc(-c2ccccc2)cs1	51	n	n	61	n
COc1cccc(C2CC(c3c(-c4ccccc4)c4cc(Cl)ccc4[nH]c3=O)=NN2S(C)(=O)=O)c1OC (configuration not stated)	n	68	n	51	n
CC(=O)Nc1ccc(OCC(O)CN2CCN(c3ccc(Cl)cc3)CC2)cc1 (configuration not stated)	x	n	x	x	x
COc1cc(C2C(C(C)=O)=C(O)C(=O)N2CCN(C)C)ccc1O (configuration not stated)	n	n	n	n	n
Cc1noc(C)c1C(=O)NCCc1ccc(Cl)cc1	90.6	n	n	54.2	n
COc1ccc(-n2c(C)cc(C(=O)Cn3c(NCCO)nc4ccccc43)c2C)cc1	64.8	n	n	62.9	n
CC(=O)c1ccc2c(c1)Nc1ccccc1S2	n	n	n	56.7	n
O=C(c1ccco1)N1CCN(CCCCOc2ccc(F)cc2)CC1	x	n	x	x	x
CCC(=O)Nc1ccc(C(=O)c2ccccc2)cc1	n	n	2	n	n
CC1=C(OC(=O)c2ccc(Br)cc2)C(C)(C)C(c2ccccc2)OC1=O (configuration not stated)	98	n	n	97	n
CCCCCC(=O)NC(=S)Nc1ccc(N2CCCCC2)c(Cl)c1	n	n	n	n	n
